# Results: the OligoGym collection
# Molecular target: DSPP
# Assay: pooled miR-30 sensor sort-seq; sequence = guide strand
# Details: shRNA
# Note: reference of the scale not given here.
row,Sequence,sensor-assay potency score (higher = more potent)
1,TTCTCTATGGTTGAGCTTCTGG,-0.413
2,TTCACTGCTATCACTGCTGTTG,-0.29
3,TTGTCTGTACTGTTATTGCTTC,-0.739
4,TTCACTTGTATTACCCTCGTTT,0.22
5,TTTTTCGACATGTCTCTCCAGT,-0.00978
6,TTTGCTTTCTCTATGGTTGAGC,0.0105
7,TATTCTTATCAGTATTTCCATT,-0.803

# Molecular target: DTNBP1
# Assay: as above
# Details: shRNA
row,Sequence,sensor-assay potency score (higher = more potent)
1,TTTTCTTGTAATTCTCCAGTTG,-0.365
2,TAAGTCTTCCAGATGCAGCAGG,-0.317
3,TTCCTCAAAAAACTTCTGCCGC,-0.552
4,TGACTTGTCACTTAAAGTCTTC,-0.418
5,ATTTTTCTTGTAATTCTCCAGT,-0.545
6,TATTTTTCTTGTAATTCTCCAG,-0.412
7,TCATCGGACTGAACAACGGGGG,-0.232
8,TTTGCTTCTCTTGACTTGTCAC,0.23
9,TCACTTAAAGTCTTCAGCCCGG,-0.801
10,TCTAGTTCAGCTTTGAAGGTTT,0.0978
11,TAAAACAACCTGGCTTTCCAGG,-0.923
12,TTTCTTGTAATTCTCCAGTTGC,-0.554

# Molecular target: DTX1
# Assay: as above
# Details: shRNA
row,Sequence,sensor-assay potency score (higher = more potent)
1,TGTATCTTCGAACCACATCCTC,-0.0113
2,TTTTGAAAAGAGCAATCGCTGG,-0.945
3,TTGTTGGGTAGATAGCAGTGGC,-0.92
4,TGAGGTTGGATCCAAACTCGGT,-0.565
5,TCTAGGTAGCTAGCGTCCGGGT,-1.53
6,TTCTTTTGTAGAACTGCTCAGT,-0.299
7,TGCTTCTTCTTGGTCTTGCGGC,-0.99
8,TATTTCTCCACCCACAGTGGGA,-0.561
9,TTTAAGGTGCTTCTTCTTGGTC,-0.486
10,TTGCGGTGAACTTCTTCCCGGG,-0.0133
11,TTTGAAAAGAGCAATCGCTGGC,0.224
12,TTGACCAGCAGGCACTGCTGGC,-1.17
13,TTGGTCTTGCGGCACACCCCGG,-0.985
14,TGTCTAGGTAGCTAGCGTCCGG,-0.967
15,TTCACCTTCTGCATGTATCTTC,0.43
16,TTCATCTGCGACATGCTGTTGA,0.174
17,TAGATGAGGTAGCAGAAGCCTA,-1.12
18,TATCTTCGAACCACATCCTCGG,0.116
19,TTGGATCCAAACTCGGTCTTGT,0.0701
20,TGTCTCTTCTCTTCCAGCCTGG,0.154
21,TAGAACTGCTCAGTCATCTGGG,0.451
